According to PubChem BioAssay (NCATS):
Records with an inconclusive call do not appear. Activity calls are given as the source filed them. Unless noted, calls come from the whole dose curve; as a rule, active = well fitted curve in either direction with a large enough effect (not every such curve was filed as active); inconclusive = small, poorly fitted or top-dose-only effect, or another doubt; inactive = flat fitted curve, though single readings scatter.

Legend:
[1] = target: Lysosomal acid glucosylceramidase (Homo sapiens) (UniProt P04062); test: Glucocerebrosidase-p2 (AID 348; in the data active = potency below about 10 µM; note: potency is the fitted concentration of half-maximal effect); conditions: purified GBA, blue fluorogenic substrate, 40 min
Method in brief: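 Compounds titrated from 0.6 nM upwards against 0.2 nM enzyme in pH 5.9 citric acid/KH2PO4, taurocholate, tween-20; blue fluorogenic substrate 80 uM, 40 min room temperature, stopped and read Ex 365/Em 440 for AC50.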

[2] = AP1 Signaling Pathway (AID 357); conditions: ME-180 AP-1-bla reporter, EGF-induced, beta-lactamase ratio, 5 h; at 7.69 µM (top of the series) unless noted;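 note: ME-180 reporter cells stimulated with EGF at its EC50 level; % is set by controls: 0 for no effect and ±100 for the full control effect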
Method in brief: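 First, ME-180 AP-1-bla cells were cultured overnight at 37 °C in low-serum Opti-MEM. Next, titrated compounds with EC50 EGF were incubated 5 hours. Finally, CCF4 was added for 2.5 hours and the 460/530 nm ratio recorded.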

[3] = NFAT Signaling Pathway (AID 444); conditions: Jurkat NFAT-bla M1, carbachol, beta-lactamase ratio, 5 h; at 7.69 µM (top of the series) unless noted;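 note: carbachol stimulus at about its EC50 of 1 µM final; % is set by controls: 0 for no effect and ±100 for the full control effect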
Method in brief: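 Read-out: CCF4 FRET ratio (460 nm/530 nm) after 1 h RT dye loading, used for %activity and AC50 from titration series. Cells: Jurkat NFAT-β-lactamase/M1 line, treated with compound plus 1 uM carbachol for 5 h, 37 °C.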

[4] = Stat Signaling Pathway (AID 446); conditions: ME-180 SIE beta-lactamase reporter, IL-6 stimulated, 5 h; at 7.69 µM (top of the series) unless noted;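 note: ME-180 cervical cancer cells given 40 pM IL-6 alongside compound; SIE-controlled beta-lactamase reporter measured as 460/530 nm FRET emission ratio; % is set by controls: 0 for no effect and ±100 for the full control effect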
Method in brief: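 IL-6/STAT signaling read in ME-180 cells via an SIE beta-lactamase reporter. Stimulus was 40 pM IL-6 (its AC50) for 5 hrs, so both activation and inhibition register.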

[5] = target: Glucocorticoid receptor (Homo sapiens) (UniProt P04150); test: GR-EFC Redistribution (AID 451; calls by dose curve; note: potency is the fitted concentration of half-maximal effect); conditions: CHO-K1 GR-EFC translocation, beta-gal luminescence, 2 h
Method in brief: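 Translocation of GR-ED fusion to nuclear EA restores b-gal, read by luminescence after 1 h room-temperature detection. Engineered CHO-K1 biosensor cells, 1,000/well, exposed 2 h at 37 C to titrations up to 46 uM final.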

[6] = target: Mitogen-activated protein kinase 10 (Mus musculus) (UniProt Q61831); test: JNK3 AlphaScreen Assay (AID 530); conditions: JNK3 lysate, c-Jun phosphorylation; series mostly up to 57.1 µM;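 note: kinase came from lysate of stimulated human HepG2 cells; signal reports phosphorylation of biotinylated GST-cJun 1-79 at Ser73 with 10 µM ATP; % is set by controls: 0 for no effect and ±100 for the full control effect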
Method in brief: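 Compound titrations were preincubated 15 minutes at room temperature with substrate, antibody and pre-activated JNK3-containing HepG2 lysate. Reactions were started with 10 uM ATP and stopped with EDTA-containing bead buffer for AlphaScreen detection.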

[7] = target: 3',5'-cyclic-AMP phosphodiesterase 4B (Homo sapiens) (UniProt Q07343); test: qHTS Assay for Inhibitors of PDE-IV (AID 607; active = well fitted activation curve with a large enough effect in the main read-out, with a control signal flat, not every such curve was filed as active; note: % of control where 0% means no effect); conditions: HEK293 ACTOne CNG channel cells, membrane potential fluorescence; series mostly up to 22.9 µM
Method in brief: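 Live HEK293 cells with a modified cyclic nucleotide-gated (CNG) channel report intracellular cAMP via membrane-potential dye fluorescence (ex 535/em 590 nm). Endogenous PDE-IV was targeted. Compounds were tested at up to 22.9 uM final; RO 20-1724 100 uM served as control.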

[8] = Primary qHTS for small molecule stabilizers of the endoplasmic reticulum resident proteome: Secreted ER Calcium Modulated Protein (SERCaMP) assay (AID 1508630; active = well fitted curve in the direction sought with a large enough effect; an effect the other way counts as inactive or inconclusive; note: % is set by controls: 0 for no effect and ±100 for the full control effect); conditions: SH-SY5Y GLuc-SERCaMP (Gaussia luciferase released on ER calcium loss) secretion, thapsigargin, luminescence; series mostly up to 38.4 µM
Method in brief: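 GLuc-SERCaMP-expressing SH-SY5Y cells, pretreated 16 h with compound, are challenged with thapsigargin to empty ER calcium stores; after 4 h, coelenterazine is added directly to the medium and luminescence is imaged.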

[9] = qHTS Assay for Identification of Small Molecule Agonists for Hypoxia Response Element Signaling Pathway (AID 914; active = well fitted activation curve with a large enough effect in the signal ratio, with a control signal flat, not every such curve was filed as active; the % refers to the signal ratio; note: % of control where 0% means no effect); conditions: ME-180 HRE-bla reporter, beta-lactamase ratio, CoCl2, 17 h; activation: stronger effect = higher value
Method in brief: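 ME-180 cells carrying an HRE-driven beta-lactamase reporter were treated with compounds in a titration series plus an EC50 level of CoCl2 for 17 h at 37 degrees Celsius; CCF4 readout as the 460nm/530nm ratio gave AC50 values.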

[10] = target: Cytochrome P450 3A4 (Homo sapiens) (UniProt P08684); test: qHTS Assay for Inhibitors and Substrates of Cytochrome P450 3A4 (AID 884; active = well fitted curve in the direction sought with a large enough effect; an effect the other way counts as inactive or inconclusive; note: % is set by controls: 0 for no effect and ±100 for the full control effect; nearly all actives have a fitted effect of over 50% in size); conditions: recombinant CYP3A4, Luciferin-PPXE luminescence; series mostly up to 57.1 µM
Method in brief: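 20 nM human CYP3A4 with 25 uM Luciferin-PPXE (at KM) in 200 mM KPO4, preincubated 10 min with compound; NADPH regeneration started a 60 min RT reaction. Luciferin detected by luminescence, normalized to 57 uM ketoconazole as full inhibition.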

[11] = target: Cytochrome P450 3A4 (Homo sapiens) (UniProt P08684); test: qHTS Assay for Activators of Cytochrome P450 3A4 (AID 885; active = well fitted curve in the direction sought with a large enough effect; an effect the other way counts as inactive or inconclusive; note: nearly all actives have a fitted effect of over 65% in size; note: potency is the fitted concentration of half-maximal effect); conditions: recombinant CYP3A4, Luciferin-PPXE luminescence, 60 min; series mostly up to 57.1 µM
Method in brief: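 Quantitative HTS format: compounds preincubated with 20nM human CYP3A4 and Luciferin-PPXE substrate at KM, reaction started by NADPH regeneration, stopped after 60 min, luciferase luminescence read 20 min later.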

Sequence of 3',5'-cyclic-AMP phosphodiesterase 4B (Homo sapiens) (Q07343 whole entry, looked up): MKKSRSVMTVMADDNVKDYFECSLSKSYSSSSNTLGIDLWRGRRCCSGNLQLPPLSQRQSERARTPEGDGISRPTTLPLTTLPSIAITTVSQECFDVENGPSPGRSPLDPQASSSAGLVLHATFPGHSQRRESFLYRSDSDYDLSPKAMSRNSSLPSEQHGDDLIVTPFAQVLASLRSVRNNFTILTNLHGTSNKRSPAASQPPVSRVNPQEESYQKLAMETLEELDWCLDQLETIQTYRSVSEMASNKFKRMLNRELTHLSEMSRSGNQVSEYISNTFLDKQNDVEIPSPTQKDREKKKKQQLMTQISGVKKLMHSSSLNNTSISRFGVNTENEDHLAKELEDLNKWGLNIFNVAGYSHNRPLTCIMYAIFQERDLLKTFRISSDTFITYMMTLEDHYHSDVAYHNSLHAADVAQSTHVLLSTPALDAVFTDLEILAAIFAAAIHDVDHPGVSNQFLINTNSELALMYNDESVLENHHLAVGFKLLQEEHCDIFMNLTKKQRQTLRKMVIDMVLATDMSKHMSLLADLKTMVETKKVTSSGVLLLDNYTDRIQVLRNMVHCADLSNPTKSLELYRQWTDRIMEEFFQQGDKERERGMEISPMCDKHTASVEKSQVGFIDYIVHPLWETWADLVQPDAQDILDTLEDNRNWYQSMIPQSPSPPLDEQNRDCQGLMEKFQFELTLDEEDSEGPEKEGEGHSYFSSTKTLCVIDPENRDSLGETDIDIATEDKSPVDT
Sequence of Lysosomal acid glucosylceramidase (Homo sapiens) (P04062 whole entry, looked up): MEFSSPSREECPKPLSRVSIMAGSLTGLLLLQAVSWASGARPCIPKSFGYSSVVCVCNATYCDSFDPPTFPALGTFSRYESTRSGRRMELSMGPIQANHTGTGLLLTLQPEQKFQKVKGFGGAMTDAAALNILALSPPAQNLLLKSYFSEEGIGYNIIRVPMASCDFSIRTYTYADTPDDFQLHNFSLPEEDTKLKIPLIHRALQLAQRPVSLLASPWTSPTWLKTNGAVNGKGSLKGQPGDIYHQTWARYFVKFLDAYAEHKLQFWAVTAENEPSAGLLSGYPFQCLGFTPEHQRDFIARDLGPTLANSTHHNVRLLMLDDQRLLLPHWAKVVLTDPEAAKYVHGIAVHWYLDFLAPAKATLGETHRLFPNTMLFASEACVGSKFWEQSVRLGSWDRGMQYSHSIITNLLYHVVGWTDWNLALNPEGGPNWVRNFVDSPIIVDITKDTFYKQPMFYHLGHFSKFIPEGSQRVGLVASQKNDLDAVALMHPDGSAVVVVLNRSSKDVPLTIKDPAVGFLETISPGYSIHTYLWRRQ
Sequence of Glucocorticoid receptor (Homo sapiens) (P04150 whole entry, looked up, the tested form may be a part): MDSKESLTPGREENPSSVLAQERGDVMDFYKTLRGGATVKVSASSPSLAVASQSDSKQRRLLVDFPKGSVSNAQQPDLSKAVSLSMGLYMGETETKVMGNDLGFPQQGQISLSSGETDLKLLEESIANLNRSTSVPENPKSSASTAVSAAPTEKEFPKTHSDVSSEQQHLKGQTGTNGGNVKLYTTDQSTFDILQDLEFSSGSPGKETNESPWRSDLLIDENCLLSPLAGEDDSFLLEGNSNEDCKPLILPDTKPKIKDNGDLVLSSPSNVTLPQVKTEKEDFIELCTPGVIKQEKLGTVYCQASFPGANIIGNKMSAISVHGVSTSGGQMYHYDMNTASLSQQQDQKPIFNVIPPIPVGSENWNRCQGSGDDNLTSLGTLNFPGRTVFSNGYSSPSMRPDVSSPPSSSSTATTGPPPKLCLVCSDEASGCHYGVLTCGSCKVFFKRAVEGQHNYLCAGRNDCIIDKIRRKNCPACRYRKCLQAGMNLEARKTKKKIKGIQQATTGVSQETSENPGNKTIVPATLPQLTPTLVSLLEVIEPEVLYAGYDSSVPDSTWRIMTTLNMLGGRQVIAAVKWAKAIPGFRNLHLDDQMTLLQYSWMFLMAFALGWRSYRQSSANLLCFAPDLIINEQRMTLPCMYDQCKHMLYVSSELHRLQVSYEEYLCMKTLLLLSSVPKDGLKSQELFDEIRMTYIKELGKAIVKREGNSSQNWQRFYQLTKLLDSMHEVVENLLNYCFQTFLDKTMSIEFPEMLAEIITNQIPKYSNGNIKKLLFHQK
Sequence of Cytochrome P450 3A4 (Homo sapiens) (P08684 whole entry, looked up): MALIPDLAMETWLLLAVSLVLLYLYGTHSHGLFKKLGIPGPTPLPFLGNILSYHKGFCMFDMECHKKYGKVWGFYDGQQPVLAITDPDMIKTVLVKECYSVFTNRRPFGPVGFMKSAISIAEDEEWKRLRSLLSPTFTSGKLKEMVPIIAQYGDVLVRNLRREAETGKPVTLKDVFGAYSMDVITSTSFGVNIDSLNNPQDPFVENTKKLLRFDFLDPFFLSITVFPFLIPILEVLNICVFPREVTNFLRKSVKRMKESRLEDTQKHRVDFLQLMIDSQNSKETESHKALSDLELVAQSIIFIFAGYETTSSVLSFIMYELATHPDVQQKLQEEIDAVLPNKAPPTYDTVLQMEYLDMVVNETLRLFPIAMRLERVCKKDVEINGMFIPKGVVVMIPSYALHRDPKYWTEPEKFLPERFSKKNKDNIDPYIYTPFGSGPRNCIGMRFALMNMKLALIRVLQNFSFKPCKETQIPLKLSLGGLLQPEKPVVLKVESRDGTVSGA

O=C(c1csnn1)N1CCC[C@@]2(CCN(c3cccc(-c4ccccc4)c3)C2)C1
inactive: Potency [1] > 11.4 µM | activity change, negative = inhibition [2] -28.1% | activity change, negative = inhibition [3] 12.1% | activity, negative = inhibition [4] 6.22% | Potency [5] > 46 µM | Potency [6] | Potency [7] | outcome [8]

O=C(c1ccco1)N1CCC2(CCN(Cc3cc(C(F)(F)F)cc(C(F)(F)F)c3)CC2)CC1
inactive: Potency [1] > 11.4 µM | activity change, negative = inhibition [2] -1.98% | activity change, negative = inhibition [3] 2.65% | activity, negative = inhibition [4] 0.499% | Potency [5] > 46 µM | Potency [6] | Potency [7] | activation [9] -7.14% | outcome [8]

N#Cc1cccc(NC(=O)N2CCC3(CC2)CCN(C(=O)c2cnccn2)CC3)c1
inactive: Potency [1] > 11.4 µM | activity change, negative = inhibition [2] -8.55% | activity change, negative = inhibition [3] -3% | activity, negative = inhibition [4] 2.13% | Potency [5] > 46 µM | Potency [6] | Potency [7] | outcome [8]

O=C(c1ccco1)N1CCC2(CC1)CN(c1ncccn1)C2
active: Potency [11] 15.8 µM
inactive: Potency [1] > 11.4 µM | activity change, negative = inhibition [2] -3.83% | activity change, negative = inhibition [3] 0.563% | activity, negative = inhibition [4] 2.05% | Potency [5] > 46 µM | Potency [6] | Potency [7] | Potency [10] | outcome [8]

COc1ccc(NC(=O)N2CC[C@@]3(CCCN(C(=O)c4cccc(F)c4)C3)C2)cc1
inactive: Potency [1] > 11.4 µM | activity change, negative = inhibition [2] -11.4% | activity change, negative = inhibition [3] 6.04% | activity, negative = inhibition [4] -0.331% | Potency [5] > 46 µM | Potency [6] | Potency [7] | Potency [11] | outcome [8]

N#Cc1ccc(CN2CC[C@@]3(CCCN(C(=O)c4cccc(F)c4)C3)C2)cc1
inactive: Potency [1] > 11.4 µM | activity change, negative = inhibition [2] -24.8% | activity change, negative = inhibition [3] -12.5% | activity, negative = inhibition [4] -4.01% | Potency [5] > 46 µM | Potency [6] | Potency [7] | outcome [8]

CC(=O)N1CCC2(CC1)CCN(c1ccccc1)CC2
inactive: Potency [1] > 11.4 µM | activity change, negative = inhibition [2] 16.1% | activity change, negative = inhibition [3] -0.227% | activity, negative = inhibition [4] 2.99% | Potency [5] > 46 µM | Potency [6] | Potency [7] | activation [9] -2.78% | outcome [8]

N#Cc1ccc(CN2CC[C@@]3(CCCN(C(=O)c4ccco4)C3)C2)cc1
inactive: Potency [1] > 11.4 µM | activity change, negative = inhibition [2] 0.694% | activity change, negative = inhibition [3] -6.92% | activity, negative = inhibition [4] 12.6% | Potency [5] > 46 µM | Potency [6] | Potency [7] | outcome [8]

COC(=O)N1CCC2(CCN(C(=O)Nc3ccc(OC)cc3)CC2)CC1
inactive: Potency [1] > 11.4 µM | activity change, negative = inhibition [2] -1.58% | activity change, negative = inhibition [3] -8.6% | activity, negative = inhibition [4] 3.42% | Potency [5] > 46 µM | Potency [6] | Potency [7] | outcome [8]

Cc1noc(C)c1C(=O)N1CCC2(CCCN(c3ncccn3)C2)CC1
inactive: Potency [1] > 11.4 µM | activity change, negative = inhibition [2] -6.23% | activity change, negative = inhibition [3] 7.66% | activity, negative = inhibition [4] -4.43% | Potency [5] > 46 µM | Potency [6] | Potency [7] | outcome [8]

O=C(c1ccco1)N1CCC2(CCCN(c3ncccn3)C2)CC1
inactive: Potency [1] > 11.4 µM | activity change, negative = inhibition [2] 3.88% | activity change, negative = inhibition [3] -1.96% | activity, negative = inhibition [4] -7% | Potency [5] > 46 µM | Potency [6] | Potency [7] | outcome [8]

O=C(c1cnccn1)N1CCC[C@@]2(CCN(c3ccccn3)C2)C1
inactive: Potency [1] > 11.4 µM | activity change, negative = inhibition [2] 7.84% | activity change, negative = inhibition [3] 0.825% | activity, negative = inhibition [4] 0.945% | Potency [5] > 46 µM | Potency [6] | Potency [7] | Potency [11] | outcome [8]

COC(=O)N1CCC[C@@]2(CCN(Cc3nccs3)C2)C1
inactive: Potency [1] > 11.4 µM | activity change, negative = inhibition [2] 1.72% | activity change, negative = inhibition [3] 14.9% | activity, negative = inhibition [4] -4.13% | Potency [5] > 46 µM | Potency [6] | Potency [7] | outcome [8]
